Values joined by “and” are separate entries in the source; they are usually repeats but may differ in a detail not shown here. Identical values can stand only once. Compounds without any hit were thinned out: in the full panel of roughly 83,000, 20% have a hit.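 Percent growth is the endpoint: 0 to 100 indicates growth inhibition (40 means 60% inhibition), 0 means no net growth, and negative values indicate cell death.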 Values without a mark were called inactive. Active and inactive are the calls of the source. Rule for the calls: active = growth percent below 10; inactive = the rest.
Test system: MDA-MB-468 breast
Test: NCI-60 one-dose screen, 48 h (100 = growth as untreated, 0 = no growth, -100 = all killed)
Details: 10 µM unless noted

| SMILES | growth |
| --- | --- |
| C=CCn1c(SCC(=O)Nc2ccc(/C(C)=N\O)cc2)nnc1-c1cc(-c2ccc(OC)cc2)nc2ccccc12 | 17.3% |
| COc1cc(/C=N/Nc2nc3c([nH]2)c(=O)n(C)c(=O)n3C)ccc1O | 103% and 122% |
| CC(C)(C)n1cc(-c2ccnc(NCCCNS(=O)(=O)c3cccc(F)c3)n2)c(-c2ccc(Cl)c(O)c2)n1 | 104% |
| C/C(=C(/c1ccccc1)c1ccc(N2C(=O)c3cccc4c(N5CCN(C)CC5)ccc(c34)C2=O)cc1)c1ccccc1 | 42.5% |
| O=C1c2c(c3c4ccccc4[nH]c3c3ccc4ccccc4c23)C(=O)N1CCN1CCOCC1 | 58.6% |
| COc1ccc(C2=NN(/C=C3\SC(=O)NC3=Nc3ccc(F)cc3)C(c3ccc(F)cc3)C2)cc1 (stereo not given) | 101% |
| CN(C)c1ccc(-c2ccc(-c3ccc(C(=N)N)cn3)o2)cc1 | -64.4% (active) |
| N#CC(C#N)=Cc1cc2ccccc2nc1Oc1ccc(C(F)(F)F)cc1 | 86.1% |
| Nc1c(O)c(S(=O)(=O)O)c(O)c2c1C(=O)c1ccccc1C2=O | 1.06% (active) |
| COc1cc(/C=C/C(=O)c2ccccc2)cc(OC)c1OC | 64.7% |
| Fc1cc(Nc2ccc3c(OCCCN4CCOCC4)cccc3n2)ccc1Cl | 28.5% |
| CCNc1nc2c(cnn2C)c(=O)[nH]1 | 97.4% |
| CC(CN)[C@@H]1CC[C@]2(CO)CC[C@]3(C)[C@H](CC[C@@H]4[C@@]5(C)CCC(N)C(C)(C)[C@@H]5CC[C@]43C)[C@@H]12 (stereo not given in full) | 6.19% (active) |
| CCOC(=O)c1cc(C(=O)c2cc(OC)cc(OC)c2)n2ccccc12 | 30.2% |
| CC(Br)C(OC(=O)c1ccccc1Cl)c1cc2c(cc1Br)OCO2 (stereo not given) | 66.4% |
| COc1cc(C2C3=C(COC3=O)N(CCO)c3cc4c(cc32)OCCO4)cc(OC)c1O (stereo not given) | -24.4% (active) |
| Cn1ccc(=O)nc1 | 71.1% |
| CC(c1ccccc1)N1C(=O)CSC1=S (stereo not given) | -5.47% (active) |
| CN1CCC(CNc2ccc3ncc(-c4cccc(OC(F)(F)F)c4)n3n2)CC1 | -84.8% (active) |
| COc1cc2ccc(C(C)=O)cc2cc1OC | 106% |

| SMILES | growth |
| --- | --- |
| O=C1/C(=C\c2cn(C(=O)c3ccc(Cl)cc3)c3ccccc23)c2ccccc2N1C(=O)c1ccc(Cl)cc1 | 51.7% |
| CC[C@H](CC[C@@H](C)[C@H]1CC[C@H]2[C@@H]3CC(=O)C4=CC(=O)/C(=C/c5ccc([N+](=O)[O-])cc5)C[C@]4(C)[C@H]3CC[C@]12C)C(C)C | 104% |
| Cc1[nH]c(C(=O)Nc2cccc(OC3CCNCC3)c2)c(Cl)c1Cl | 40.9% |
| OCc1ccccc1F | 72.9% |
| CN=S(=O)(OCCCCCOS(=O)(=NC)c1ccc(C)cc1)c1ccc(C)cc1 (stereo not given) | 83.3% |
| C=C1C(=O)O[C@H]2[C@H]1CC/C(CNC(=O)/C1=C/CC[C@@]3(C)O[C@H]3[C@H]3OC(=O)C(=C)[C@@H]3CC1)=C\CC[C@@]1(C)O[C@@H]21 | 42.9% |
| CCN(CC)CCNC(=O)n1cc(-c2ccncc2)c(-c2cc(Cl)cc(OC)c2)n1 | 80.5% |
| Fc1ccc(C2CC(c3cccc(Nc4ccncc4)c3)=NN2c2ccc(Cl)cc2)cc1 (stereo not given) | 63.6% |
| N#CC1=C(N)Oc2ccc3ccccc3c2C1c1ccccc1 (stereo not given) | 12.7% |
| CCc1c2cc(Cl)ccc2n2cc(Cc3ccccc3)[nH]c(=O)c12 | 115% |
| CCOC(=O)C(C)C(C)(O)c1ccccc1 (stereo not given) | 96.3% |
| CCOC(=O)C1=C(c2ccccc2)N=c2s/c(=C/c3ccc(Br)cc3)c(=O)n2C1c1ccc(O)cc1 (stereo not given) | 83.7% |
| COC1=CC(c2ccc[nH]2)=N/C1=C\c1[nH]c(C)c(C(=O)CCCCC(=O)NC(C)(C)C)c1C | 33.9% |
| CCOc1ccccc1/C=N/Nc1nc2ccccc2o1 | 28.1% |
| Clc1cccc(Cl)c1/C=C/c1cc(/C=C/c2c(Cl)cccc2Cl)[nH]n1 | 12.4% |
| COc1cc(-c2ccc(N=Nc3ccc4c(S(=O)(=O)O)ccc(N)c4c3O)c(OC)c2)ccc1N=Nc1ccc2c(S(=O)(=O)O)ccc(N)c2c1O | 120% |
| COc1ccc(NC(=O)c2sc3nc(C)c(C(=O)/C=C/c4ccccc4)cc3c2N)cc1 | 44.4% |
| COc1cccc(-c2nc3sccn3c2-c2ccnc(NCCNS(=O)(=O)c3ccccc3)c2)c1 | 16.2% |
| Cc1cc(C)c2c(c1)N(C)c1ncnc(-n3cnc4cc(C)ccc43)c1CC2C (stereo not given) | 6.16% (active) |
| Nc1c(C(=O)Nc2cccc(F)c2)sc2nc3c(cc12)C(=O)CCC3 | 33.2% |

Source: PubChem BioAssay (NCI)
